Screen size: about 65,000 compounds; about 65 (0.1%) showed an effect of 50% or more. What follows is part of a selection rich in strong results, with near analogues and random picks from the rest.
biological target: Tryptophan--tRNA ligase (Mycobacterium tuberculosis (strain ATCC 25618 / H37Rv)) (UniProt P9WFT3); experiment: Biochemical assay for Mt-TrpRS; type: functional; parameters: scale not given: direction of the effect not stated beside the values; details: 10 µM
Sequence (P9WFT3 whole entry): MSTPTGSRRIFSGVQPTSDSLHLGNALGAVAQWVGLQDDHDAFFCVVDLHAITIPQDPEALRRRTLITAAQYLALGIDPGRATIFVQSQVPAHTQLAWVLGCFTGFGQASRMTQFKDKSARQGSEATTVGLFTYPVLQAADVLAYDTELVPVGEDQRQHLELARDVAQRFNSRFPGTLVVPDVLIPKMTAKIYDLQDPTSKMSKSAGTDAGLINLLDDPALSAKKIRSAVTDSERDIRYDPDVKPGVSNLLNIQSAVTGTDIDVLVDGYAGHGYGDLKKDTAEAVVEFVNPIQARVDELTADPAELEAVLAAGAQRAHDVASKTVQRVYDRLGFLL

| Compound | Percent Effect [%] |
| --- | --- |
| CCNC(=O)[C@@H]1C[C@@H](N)CN1C(=O)c1cc2ccccc2[nH]1 | 2.18 |
| NC(=O)N1CCc2cc(C(=O)O)c(-c3ccsc3)nc2CC1 | -4.21 |
| COc1ccccc1CN1CCC(c2nccc(C)n2)C1 (centres undefined) | 22 |
| CCn1cnnc1C1CCN(C(=O)c2cc3c(s2)CCCC3)CC1 | -7.73 |
| CNC(=O)[C@@]12CCO[C@@H]1CCN(Cc1cccc(C)c1)C2 | -2.81 |
| CN(Cc1cccnc1)C[C@H]1OC[C@@H]2CCN(C(=O)C3CC3)C[C@@H]21 | -1.23 |
| CNC(=O)N1CC[C@@H]2CN(CCc3cccc(OC)c3)S(=O)(=O)[C@@H]2CC1 | -3.31 |
| c1ccc(CN2CC[C@@H]3O[C@@H](COCCN4CCCC4)CC[C@@H]32)nc1 | 1.72 |
| CCn1nnnc1-c1cccc(NCc2nc(C)ccc2O)c1 | -6.59 |
| CC(C)N1[C@@H](C(=O)NCCN(C)C)C[C@H]2CN(c3ncccn3)C[C@H]21 | 5.77 |
| CNC(=O)[C@@H]1COC[C@H]2CN(C(=O)c3cccc(OC)c3)C[C@H]21 | 1.06 |
| Cc1ncoc1C(=O)N1C[C@H]2CCC[C@@]2(COCc2cccnc2)C1 | 1.59 |
| Fc1ccc(-c2nc(CN3CCCCC3Cn3cncn3)co2)cc1 (centres undefined) | -4.8 |
| Cc1nn(C)c(N(C)C)c1CNCCCNS(C)(=O)=O | 24.1 |
| CC(C)OCCCNC(=O)CS(=O)(=O)Cc1ccc(Cl)cc1 | 75.4 |
| COCC1CC2(CCN(C(=O)c3cccc(C)c3)CC2)CO1 (centres undefined) | -6.95 |
| COCC1CC2(CCN(C(=O)c3ccc(F)c(Cl)c3)CC2)CO1 (centres undefined) | 54.8 |
| Cn1cnnc1C1CCN(C(=O)CCCOc2ccccc2)CC1 | -0.13 |
| CC(C(=O)NCc1ccc(N2CCCCC2)nc1)S(C)(=O)=O (centres undefined) | -4.1 |
| CN(Cc1nnc2n1CCC2)C(=O)c1ccc2c(c1)OCCO2 | 69.5 |
| CS(=O)(=O)NC[C@]12COC[C@H]1CN(C(=O)c1ccccc1)C2 | -5.18 |
| Cc1nn(C)c(N2CCOCC2)c1CN[C@@H]1c2ccccc2C[C@@H]1O | -6.65 |
| Cc1ccn(-c2ccc(N3CCCN(Cc4ccccc4)CC3)nn2)n1 | 119 |

| Compound | Percent Effect [%] |
| --- | --- |
| COCCNC(=O)Cn1ccc2sc(C)cc2c1=O | 0.44 |
| c1ccc(Cc2nnc(CN3CCCCC3Cn3cncn3)o2)cc1 (centres undefined) | -0.0684 |
| Cc1cc(CN2CCN(C(=O)NCc3ccco3)CC2)no1 | 70.1 |
| Cn1ccnc1C(=O)N1C[C@@H]2CCN(c3cnccn3)C[C@@H]2C1 | 2.7 |
| NCCN1C(=O)CC[C@H]2CN(Cc3ccc4occc4c3)CC[C@H]21 | 1.29 |
| CCC(O)CN1CCN(C(=O)c2cc3ccccc3n2CC)CC1 (centres undefined) | 84.1 |
| Cn1cc(CN2CC[C@H]3OCC[C@@H](C(=O)NCc4ccco4)[C@@H]3C2)cn1 | 0.83 |
| Cn1nc(C#N)c2c1CN(C(=O)c1ccnnc1)CCC2 | 4.65 |
| Fc1cccc(-c2nc(CN3CCCC3Cn3cccn3)co2)c1 (centres undefined) | 74.9 |
| CN(C)C(=O)N[C@H]1CN(Cc2ccc3c(c2)OCO3)[C@@H]2CCCO[C@H]12 | -1.66 |
| CC(C)NC(=O)N1CCC2(CC1)C(=O)NCCN2Cc1ccccc1 | -4.29 |
| CN(Cc1ccco1)[C@@H]1CN(Cc2ccc(F)cc2)[C@@H]2CCCO[C@H]12 | -5.38 |
| COc1c(CNC2CCN(c3ccccn3)CC2)c(C(C)C)nn1C | 1.1 |
| c1cnc(-c2nc(CN3CCCC(Cn4cncn4)C3)cs2)nc1 (centres undefined) | -1.17 |
| CC(C)N(C)CC(=O)N(C)C(c1cccc(F)c1)c1ccccn1 (centres undefined) | 94.7 |
| Cc1ncsc1CN1C[C@@H]2COC[C@]2(C(=O)NCC2CC2)C1 | 0.881 |
| COCCN1CCC(NCc2cccc(F)c2)C1 (centres undefined) | -5.04 |
| Cn1cccc1CNC(=O)CCCc1nnc2ccccn12 | 224 |
| Cc1ccc(O)c(CNc2cccc(OCCF)c2)n1 | -4.08 |
| CS(=O)(=O)N1C[C@@H]2OCC(=O)N(CC3CCC3)[C@@H]2C1 | -0.527 |
| CC(C)c1nc(CN2CCCC(Cn3cncn3)C2)cs1 (centres undefined) | 61.3 |
| CC(C)CN(C)c1ccc(C(=O)N2CCCC2c2cnn(C)c2)cn1 (centres undefined) | 2.24 |
| CCc1nnc2n1CCN(Cc1csc(-c3ncccn3)n1)C2 | 1.94 |

| Compound | Percent Effect [%] |
| --- | --- |
| c1cc(CNCC2CNc3ccnn3C2)cc(Cn2cccn2)c1 (centres undefined) | 2.73 |
| O=C(NC1CC(F)(F)C1)[C@]12COC[C@H]1CN(Cc1cccnc1)C2 | -2.86 |
| Fc1ccc(-c2nc(CN3CCCC3Cn3cncn3)co2)cc1 (centres undefined) | 53.9 |
| O=C(NCC1=CCCCC1)C(c1cccnc1)N1CCCC1 (centres undefined) | 51 |
| CN(CC(=O)Nc1cccnc1)C1CCCN(c2cccnn2)C1 (centres undefined) | 57.9 |
| O=C1CO[C@H]2CN(Cc3ccc4c(c3)OCO4)C[C@H]2N1 | -0.835 |
| c1cncc(CN2CC[C@H]3O[C@@H](COCC4CCOCC4)CC[C@H]32)c1 | -0.469 |
| Cc1csc(C(=O)NCCN2CCC(c3cccs3)CC2)c1 | 0.44 |
| Cn1ccnc1CN1C(=O)CO[C@H]2CN(Cc3ccc(F)c(F)c3)C[C@H]21 | 2.2 |
| COc1ccc(CN2C[C@H]3CN(c4cncnc4)C(=O)[C@H]3C2)cc1 | 0.241 |
| C=Cn1ncc(CN2CCC(c3ncc(Cl)cc3S(C)(=O)=O)CC2)c1C | 67.3 |
| Cc1nnc(NC(=O)NC(C)Cn2cccn2)s1 (centres undefined) | -5.8 |
| NC(=O)c1nc(CN2CCOC(C(F)(F)F)C2)no1 (centres undefined) | -0.819 |
| CC(c1ccc2c(c1)OCO2)N1Cc2nc(N(C)C)ncc2C1=O (centres undefined) | 4.59 |
| CN(C)C(=O)c1cncnc1-c1ccc(CNC(=O)C2CC2)cc1 | 1.32 |
| CCCN1CCCC2(CCN(Cc3noc(C4CCCC4)n3)C2)C1=O (centres undefined) | 7.84 |
| CSc1ccc(C(=O)N2CCOCC2c2c(C)nn(C)c2C)o1 (centres undefined) | -3.05 |
| COc1ccc(CCc2nnc(NC(=O)C3CC34CCC4)s2)cc1OC (centres undefined) | -2.9 |
| O=C(NCC1CC1)[C@@H]1CCO[C@@H]2CCN(Cc3ccco3)C[C@H]21 | 9.55 |
| CN(C)C(=O)CN1C[C@@H]2CC[C@H](C1)N(Cc1c(F)cccc1Cl)C2 | 2.26 |
| CC(C)c1noc(CN2CCC(c3ccnn3CCO)CC2)n1 | -1.43 |
| Cc1nn(C)c2c(=O)n(CC(=O)NCCC3=CCCCC3)ccc12 | 2.33 |
| O=C(N[C@@H]1CN(C2CCCC2)C[C@@H]2CCCO[C@@H]21)c1cnccn1 | -1.79 |

| Compound | Percent Effect [%] |
| --- | --- |
| Cc1cccc(NCc2nc(C)ccc2O)c1 | 52.2 |
| COc1ccccc1C1(C(=O)NCCN2CCOCC2)CCOCC1 | -0.235 |
| Cc1nnc2n1CCN(CC(=O)N1CCc3ccccc3C1)C2 | 18.8 |
| Cc1ccccc1C1(C(=O)NCCN2CCCC2)CCOCC1 | 1.49 |
| COCCNC(=O)[C@H]1C[C@@H]2CCN(c3ccccc3)C[C@H]2O1 | 6.99 |
| Cc1ncsc1C(=O)NC1CCN(CCC#N)CC1 | 57.5 |
| c1cncc(OCc2noc3c2CN(Cc2ccsc2)CC3)c1 | -0.692 |
| Cc1ncc2c(n1)CN(CC(=O)Nc1cc(C)on1)CC2 | 0.514 |
| Fc1cccc(-c2nc(CN3CCCC3Cn3cncn3)co2)c1 (centres undefined) | 10.9 |
| c1cnnc(N2CCCC(NCc3nc(-c4cccs4)no3)C2)c1 (centres undefined) | -1.29 |
| c1ccc(-c2noc(CNC3CCCN(c4cccnn4)C3)n2)nc1 (centres undefined) | 1.43 |
| Cc1cnn(CC2CCCN2Cc2nnc(C(C)C)o2)c1 (centres undefined) | 60.5 |
| CCc1cnc(N2C[C@H]3C[C@H](C(=O)NC4CCC4)[C@@H](C2)O3)nc1 | -1.02 |
| C=C(C)CN(CC)C(=O)c1cc(F)ccc1N1CCN(C)CC1 | 1.96 |
| CCn1ncc(CN2CCC(c3ncc(Cl)cc3S(C)(=O)=O)CC2)c1C | -1.24 |
| COc1c(CNC2CCN(c3ncccn3)CC2)c(C(C)C)nn1C | 1.66 |
| CCCc1noc(CN2CCN(c3nccs3)CC2)n1 | 2.03 |
| CCCN(CC)c1ccc(C(=O)N2CCCC2c2cnn(C)c2)cn1 (centres undefined) | -3.89 |
| CCN(CC1CCOC1)C(=O)c1ccc(N2CCOCC2)c(F)c1 (centres undefined) | 18.7 |
| O=C(C1CC1)N1CC[C@H]2[C@@H]1CCC(=O)N2c1ccccc1 | 6.13 |
| N#Cc1cn[nH]c1NCc1cc(Br)ccc1O | 288 |
| CCN1CCO[C@@H]2CN(C(=O)COC3CCCC3)C[C@@H]2C1 | 14.7 |
| Cc1ccc(CS(=O)(=O)CC(=O)NCCCOC(C)C)cc1 | -5.37 |

| Compound | Percent Effect [%] |
| --- | --- |
| CCc1noc(CN2CCN(c3nccs3)CC2)n1 | 71.8 |
| O=C(CC1CC1)N1CCO[C@H]2[C@H](OCCCn3cccn3)CC[C@@H]21 | -5.05 |
| c1cnc(N2CCO[C@H]3CN(Cc4ccsc4)C[C@H]32)nc1 | -4.69 |
| COCC(=O)N1C[C@@H](c2cccc(F)c2)[C@H]2[C@H]1CCCCCN2C(C)=O | 9.95 |
| COc1ccc(C[C@H]2CN(c3cc(OC)ncn3)CC[C@H]2OC)cc1 | 5.86 |
| C=Cn1cc(CN2CCC(c3ncc(Cl)cc3S(C)(=O)=O)CC2)c(C)n1 | -5.42 |
| O=C(c1ccnnc1)N1C[C@H](OCC2CCOCC2)[C@H]2OCCC[C@H]21 | -0.419 |
| CCN(CC1CCOC1)C(=O)c1cc(F)ccc1N1CCN(C)CC1 (centres undefined) | 68.2 |
| O=C(O)CCC(=O)N1CCC(c2noc3cc(F)ccc23)CC1 | 1.33 |
| Cc1nn(C)c(N(C)C)c1CNCCCN(C)S(C)(=O)=O | -0.817 |
| O=C(NCc1ccccc1)N1C[C@H]2CCN[C@H]2C1 | 2.62 |
| CC[S+](CC)[c-]1c(=O)[nH]c(=O)n(Cc2ccc(F)cc2)c1=O | -5.58 |
| Cn1cc(CCN2CCOC(CNc3cccnn3)C2)cn1 (centres undefined) | 66 |
| COc1ccc2nnc(CCC(=O)NCc3cccn3C)n2n1 | 1.87 |
| CCn1c(C(=O)N2CCN(CC(C)O)CC2)cc2ccccc21 (centres undefined) | 0.24 |
| CCn1cnnc1CNC(=O)NC(c1ccccc1)C1CCCC1 (centres undefined) | 0.594 |
| CN(Cc1cnn(C)c1)C(=O)CN1CCCC(Cn2cncn2)C1 (centres undefined) | 85.4 |
| Cc1cnn(CC2CCCN2Cc2nc(C)c3ccccc3n2)c1 (centres undefined) | 0.13 |
| N#Cc1ccsc1N1CCC(Sc2ccncc2)C1=O (centres undefined) | 4.7 |
| Fc1cnc(N2CC[C@@H]3O[C@H](COCc4ccccn4)CC[C@@H]32)nc1 | -3.79 |
| Cc1nc(C)c(CNC[C@@]2(COc3cccnc3)C[C@@H](O)[C@@H](O)C2)s1 | -10.4 |
| Cn1ncc2c(N3CCCN4CCC[C@H]4C3)nc(C(C)(C)C)nc21 | 2.18 |

From ChEMBL document CHEMBL3988442, “University of Dundee, Small-Polar-MMV Screening Library” (2021)
